{"source": "PubChem BioAssay AID1851", "about": "(National Center for Advancing Translational Sciences (NCATS), 2009)", "note": "Among all 16,000 compounds or so, about 4,000 (25%) were called active. Another 26% or so got no clear call; they are omitted. The list is a sample of the results. Unmarked numbers belong to inactive results. Calls come from the whole dose curve; as a rule, active = well fitted curve in the direction sought with a large enough effect; inconclusive = small, poorly fitted or top-dose-only effect, or effect the other way; inactive = no such curve, though single readings can be large or run the other way. % is set by controls: 0 for no effect and ±100 for the full control effect.", "data": [{"target": "Cytochrome P450 2C9 (Homo sapiens) (UniProt P11712)", "sequence (P11712 whole entry, looked up)": "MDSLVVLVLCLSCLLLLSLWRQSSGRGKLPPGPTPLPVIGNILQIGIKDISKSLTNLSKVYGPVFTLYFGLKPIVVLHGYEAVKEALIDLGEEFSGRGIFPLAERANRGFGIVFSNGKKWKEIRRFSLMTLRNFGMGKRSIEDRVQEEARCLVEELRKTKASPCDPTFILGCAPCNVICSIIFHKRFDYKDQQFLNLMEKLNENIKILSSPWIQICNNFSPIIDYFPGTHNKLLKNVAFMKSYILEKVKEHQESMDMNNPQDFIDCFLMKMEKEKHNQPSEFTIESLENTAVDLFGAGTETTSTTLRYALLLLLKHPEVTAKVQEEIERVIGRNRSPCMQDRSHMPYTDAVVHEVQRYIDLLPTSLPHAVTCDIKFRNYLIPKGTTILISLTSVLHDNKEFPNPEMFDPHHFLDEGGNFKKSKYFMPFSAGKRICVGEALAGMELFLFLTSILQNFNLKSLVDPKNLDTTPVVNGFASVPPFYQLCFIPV", "test": "Cytochrome panel assay with activity outcomes", "conditions": "recombinant CYP, pro-luciferin dealkylation, luminescence, p450-cyp2c9; series mostly up to 57.1 µM", "values": [{"smiles": "NC(=O)Nn1c(CCC(=O)O)ccc1-c1ccc(F)cc1", "AC50": "inactive"}, {"smiles": "CN(c1ccccc1)c1nc(-n2ccnc2)nc(-n2ccnc2)n1", "AC50": "0.282 µM (active)"}, {"smiles": "COC(=O)C1=C(CSc2nncn2C)NC(=O)NC1c1ccc(F)cc1", "note": "(stereo unspecified)", "AC50": "inactive"}, {"smiles": "C=C1C(=O)C=C2CN(C(=O)c3ccccc3)[C@@](Cc3ccc(F)cc3)(C(=O)OC)[C@@H]12", "AC50": "3.98 µM (active)"}, {"smiles": "N#Cc1cccc(-c2nccc(NCc3ccccc3)n2)c1", "activity, negative = inhibition": "-19.1% [at 2.29 µM]"}, {"smiles": "C[N+](C)(C)CCCSc1nc2ccccc2[nH]1", "activity, negative = inhibition": "3.61% [at 11.4 µM]"}, {"smiles": "CCCN[C@@H](C)C(=O)Nc1ccccc1C", "AC50": "inactive"}, {"smiles": "CCC(=O)NC(NCC1CCCO1)C(Cl)(Cl)Cl", "note": "(stereo unspecified)", "AC50": "inactive"}, {"smiles": "CCOc1ccc(Cl)cc1CNCCNCCO", "AC50": "inactive"}, {"smiles": "O=C(/C=C\\c1ccccc1)c1ccccc1O", "activity, negative = inhibition": "-9.15% [at 11.4 µM]"}, {"smiles": "CCCC(=O)Nc1ccc(C(=O)/C=C/c2ccc(SC)cc2)cc1", "AC50": "1.78 µM (active)"}, {"smiles": "CCN1C(=O)[C@H]2[C@H]3[C@H](O)[C@H](O)C/C(=N/NC(=O)OCc4ccccc4)[C@H]3CC[C@@H]2C1=O", "activity, negative = inhibition": "-10.2% [at 11.4 µM]"}, {"smiles": "CS(=O)(=O)N1CCC[C@@]2(CCN(C(=O)Nc3cccc(C#N)c3)C2)C1", "AC50": "inactive"}, {"smiles": "Cc1[nH]c2ccccc2c1CCNC(=O)c1ccc2c(c1[N+](=O)[O-])C(=O)c1ccccc1C2=O", "AC50": "inactive"}, {"smiles": "CCCSc1nnc(CSc2nc3nc(C)cc(C)n3n2)o1", "AC50": "inactive"}, {"smiles": "COC(=O)C/C=C\\[C@H](C)[C@@H](OC)c1ccccc1Br", "activity, negative = inhibition": "-6.68% [at 11.4 µM]"}, {"smiles": "O=S(=O)(c1ccccc1)N1CCC2(CCCN(C(c3ccccc3)c3ccccc3)C2)CC1", "AC50": "inactive"}, {"smiles": "CN1CCN(C(c2ccccc2)c2ccccc2)CC1", "AC50": "inactive"}, {"smiles": "COCCn1c(=O)c(-c2cccs2)nc2cnc(Oc3ccccc3)nc21", "AC50": "3.98 µM (active)"}, {"smiles": "OC[C@@H]1O[C@@H](n2cnc3c(SCc4ccccc4)ncnc32)[C@@H](O)[C@H]1O", "activity, negative = inhibition": "5.12% [at 11.4 µM]"}, {"smiles": "CCc1ccc(N2CC(C(=O)N/N=C/c3cccc([N+](=O)[O-])c3)CC2=O)cc1", "note": "(stereo unspecified)", "AC50": "3.55 µM (active)"}, {"smiles": "CC(C)(CNC(=O)c1ccc([N+](=O)[O-])c(Cl)c1)CNC(=O)c1ccc([N+](=O)[O-])c(Cl)c1", "AC50": "0.891 µM (active)"}, {"smiles": "Cc1cccc(NC(=S)N2CCC(N(C)CC3CCCO3)CC2)c1C", "note": "(stereo unspecified)", "AC50": "inactive"}, {"smiles": "COc1ccc(-c2nc3cnc(N4CCNCC4)nc3n(Cc3cccc(OC)c3)c2=O)cc1", "AC50": "25.1 µM (active)"}, {"smiles": "CCN(CC)CCOC(=O)C1(C2CCCCC2)CCCCC1", "AC50": "inactive"}, {"smiles": "COc1ccc(C[C@@H]2c3cc(OC)c(OC)cc3CC[N@+]2(C)CCC(=O)OCCCCCOC(=O)CC[N@@+]2(C)CCc3cc(OC)c(OC)cc3[C@H]2Cc2ccc(OC)c(OC)c2)cc1OC", "activity, negative = inhibition": "-14.1% [at 25.6 µM]"}]}]}
